Source: publication PMC7862700, “An all-to-all approach to the identification of sequence-specific readers for epigenetic DNA modifications on cytosine”

Columns and labels:
Assay in all cases: DAPPL (digital affinity profiling via proximity ligation, sequencing); 10 mM Tris-HCl pH 7.5, 50 mM NaCl, 1 mM DTT, 4% glycerol, room temperature, 30 min; GST-TFs on glutathione beads, 16-mer random dsDNA library, 0.1% formaldehyde crosslink after washing; high values mean tight binding
FEV = target: T1, FEV (Homo sapiens, UniProt Q99581 1-238); details: protein: recombinant; tags: N-terminal GST; dsDNA, one strand shown
T1 sequence: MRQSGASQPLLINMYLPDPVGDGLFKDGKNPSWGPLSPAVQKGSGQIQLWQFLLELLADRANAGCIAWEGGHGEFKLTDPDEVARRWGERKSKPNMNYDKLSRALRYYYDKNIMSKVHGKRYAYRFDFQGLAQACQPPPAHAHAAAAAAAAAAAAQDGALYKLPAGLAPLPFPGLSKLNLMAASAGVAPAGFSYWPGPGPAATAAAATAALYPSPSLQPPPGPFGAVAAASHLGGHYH
Outline: (§1)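 Yeast served to express human transcription factors as GST fusions, which were then captured on glutathione beads and labelled with DNA barcodes. Pooled with a tag-only sample, they were incubated with 200 nmole of a 16-mer random double-stranded DNA library for 30 min at room temperature in Tris/NaCl/DTT/glycerol buffer, washed, crosslinked with 0.1% formaldehyde, ligated by proximity, amplified by PCR and sequenced. Dividing each hexamer's read frequency for a factor by its frequency for the tag-only sample gives the binding signal.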

ETV5 = ETV5 (Homo sapiens, UniProt P41161 1-510); details: protein: recombinant; tags: N-terminal GST; dsDNA, one strand shown
ETV5, sequence (P41161 whole entry): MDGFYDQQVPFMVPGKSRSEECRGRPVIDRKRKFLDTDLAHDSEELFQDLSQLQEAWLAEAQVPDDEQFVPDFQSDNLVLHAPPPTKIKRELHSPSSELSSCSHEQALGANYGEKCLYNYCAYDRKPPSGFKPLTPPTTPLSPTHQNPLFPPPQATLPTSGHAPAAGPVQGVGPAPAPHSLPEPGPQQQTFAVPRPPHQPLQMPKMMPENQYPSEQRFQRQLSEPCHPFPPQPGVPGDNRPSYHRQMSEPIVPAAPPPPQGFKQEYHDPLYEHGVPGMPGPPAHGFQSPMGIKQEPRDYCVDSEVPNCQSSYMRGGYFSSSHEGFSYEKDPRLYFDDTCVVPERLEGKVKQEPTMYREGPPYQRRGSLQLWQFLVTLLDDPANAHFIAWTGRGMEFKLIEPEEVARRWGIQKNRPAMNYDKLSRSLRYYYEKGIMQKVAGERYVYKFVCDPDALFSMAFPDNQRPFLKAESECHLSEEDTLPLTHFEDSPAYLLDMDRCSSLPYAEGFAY
Outline: as §1

HSF1 = HSF1 (Homo sapiens, UniProt Q00613 1-529); details: protein: recombinant; tags: N-terminal GST; chain copies: 3; dsDNA, one strand shown
HSF1, sequence (Q00613 whole entry): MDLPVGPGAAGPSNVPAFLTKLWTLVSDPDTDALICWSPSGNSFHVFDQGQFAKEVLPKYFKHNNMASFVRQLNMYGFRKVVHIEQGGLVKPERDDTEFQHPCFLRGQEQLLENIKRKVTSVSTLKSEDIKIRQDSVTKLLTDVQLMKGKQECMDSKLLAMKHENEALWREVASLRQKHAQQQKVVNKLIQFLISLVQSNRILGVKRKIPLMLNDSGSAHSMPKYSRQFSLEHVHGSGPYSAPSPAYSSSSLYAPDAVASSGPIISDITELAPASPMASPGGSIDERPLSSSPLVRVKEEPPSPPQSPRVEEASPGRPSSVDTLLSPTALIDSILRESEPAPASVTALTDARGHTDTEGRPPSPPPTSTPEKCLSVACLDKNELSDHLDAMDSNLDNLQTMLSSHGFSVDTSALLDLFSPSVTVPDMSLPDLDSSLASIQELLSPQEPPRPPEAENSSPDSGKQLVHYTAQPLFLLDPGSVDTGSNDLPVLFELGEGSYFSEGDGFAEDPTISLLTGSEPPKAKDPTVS
Outline: as §1

SPIC = target: T2, SPIC (Homo sapiens, UniProt Q8N5J4 1-248); details: protein: recombinant; tags: N-terminal GST; dsDNA, one strand shown
T2 sequence: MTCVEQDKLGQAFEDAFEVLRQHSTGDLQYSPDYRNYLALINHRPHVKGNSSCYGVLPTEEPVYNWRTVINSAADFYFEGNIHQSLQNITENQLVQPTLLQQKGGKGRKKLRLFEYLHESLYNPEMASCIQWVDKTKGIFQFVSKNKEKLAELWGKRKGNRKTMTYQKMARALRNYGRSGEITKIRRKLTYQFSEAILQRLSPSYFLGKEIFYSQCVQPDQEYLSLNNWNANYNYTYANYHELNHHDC
Outline: as §1

ELF4 = ELF4 (Homo sapiens, UniProt Q99607 1-663); details: protein: recombinant; tags: N-terminal GST; dsDNA, one strand shown
ELF4, sequence (Q99607 whole entry): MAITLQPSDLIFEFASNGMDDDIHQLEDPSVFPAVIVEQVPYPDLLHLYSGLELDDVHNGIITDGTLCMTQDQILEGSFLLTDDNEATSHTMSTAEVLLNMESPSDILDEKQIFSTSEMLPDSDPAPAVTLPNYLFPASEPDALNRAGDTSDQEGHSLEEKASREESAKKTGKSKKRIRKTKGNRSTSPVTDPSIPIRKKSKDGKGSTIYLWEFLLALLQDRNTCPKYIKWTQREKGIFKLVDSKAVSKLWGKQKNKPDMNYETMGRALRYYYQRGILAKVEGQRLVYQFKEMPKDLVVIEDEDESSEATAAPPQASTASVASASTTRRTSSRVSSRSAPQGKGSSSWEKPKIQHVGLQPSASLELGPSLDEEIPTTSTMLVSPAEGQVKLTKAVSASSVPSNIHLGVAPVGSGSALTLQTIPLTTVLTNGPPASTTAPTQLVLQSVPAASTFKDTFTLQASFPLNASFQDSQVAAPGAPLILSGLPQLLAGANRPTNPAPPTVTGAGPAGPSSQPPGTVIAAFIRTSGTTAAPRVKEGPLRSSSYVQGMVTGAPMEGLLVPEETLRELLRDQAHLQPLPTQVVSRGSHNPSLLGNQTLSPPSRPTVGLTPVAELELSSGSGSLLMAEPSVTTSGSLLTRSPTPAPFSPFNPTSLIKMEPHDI
Outline: as §1

ELK4 = target: T3, ELK4 (Homo sapiens, UniProt P28324-2 1-405); details: protein: recombinant; tags: N-terminal GST; dsDNA, one strand shown
T3 sequence: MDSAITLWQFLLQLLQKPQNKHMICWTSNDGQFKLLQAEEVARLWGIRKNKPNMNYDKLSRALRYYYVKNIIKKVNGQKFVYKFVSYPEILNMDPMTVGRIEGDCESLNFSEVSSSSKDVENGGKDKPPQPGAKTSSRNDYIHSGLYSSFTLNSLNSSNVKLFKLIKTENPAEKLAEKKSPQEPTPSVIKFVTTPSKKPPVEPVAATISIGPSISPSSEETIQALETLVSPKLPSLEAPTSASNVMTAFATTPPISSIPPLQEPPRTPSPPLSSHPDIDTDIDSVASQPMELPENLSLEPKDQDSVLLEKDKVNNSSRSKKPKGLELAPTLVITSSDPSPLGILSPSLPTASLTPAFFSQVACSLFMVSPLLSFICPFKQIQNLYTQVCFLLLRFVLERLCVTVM
Outline: as §1

ETV2 = target: T4, ETV2 (Homo sapiens, UniProt O00321 1-342); details: protein: recombinant; tags: N-terminal GST; dsDNA, one strand shown
T4 sequence: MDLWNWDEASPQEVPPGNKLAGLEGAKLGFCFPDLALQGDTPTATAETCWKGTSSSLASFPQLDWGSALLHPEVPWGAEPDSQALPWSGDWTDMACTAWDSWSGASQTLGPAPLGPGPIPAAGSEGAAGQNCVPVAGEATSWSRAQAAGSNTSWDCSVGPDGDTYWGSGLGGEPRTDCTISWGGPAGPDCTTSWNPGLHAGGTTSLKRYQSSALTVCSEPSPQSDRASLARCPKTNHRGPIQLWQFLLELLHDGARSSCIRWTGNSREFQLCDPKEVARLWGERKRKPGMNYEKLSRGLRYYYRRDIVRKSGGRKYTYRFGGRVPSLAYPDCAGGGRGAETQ
Outline: as §1

ELF3 = target: T5, ELF3 (Homo sapiens, UniProt P78545 1-371); details: protein: recombinant; tags: N-terminal GST; dsDNA, one strand shown
T5 sequence: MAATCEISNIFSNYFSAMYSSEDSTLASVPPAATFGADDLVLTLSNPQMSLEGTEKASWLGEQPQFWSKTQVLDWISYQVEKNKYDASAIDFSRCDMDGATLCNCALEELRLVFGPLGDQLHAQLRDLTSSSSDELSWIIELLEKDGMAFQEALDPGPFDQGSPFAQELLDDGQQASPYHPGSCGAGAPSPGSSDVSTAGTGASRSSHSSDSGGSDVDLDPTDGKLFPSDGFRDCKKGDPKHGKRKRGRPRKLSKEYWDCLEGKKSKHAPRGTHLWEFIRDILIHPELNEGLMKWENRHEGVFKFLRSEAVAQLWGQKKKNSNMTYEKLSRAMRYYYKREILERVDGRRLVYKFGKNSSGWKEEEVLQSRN
Outline: as §1

CRX = CRX (Homo sapiens, UniProt O43186 1-299); details: protein: recombinant; tags: N-terminal GST; dsDNA, one strand shown
CRX, sequence (O43186 whole entry): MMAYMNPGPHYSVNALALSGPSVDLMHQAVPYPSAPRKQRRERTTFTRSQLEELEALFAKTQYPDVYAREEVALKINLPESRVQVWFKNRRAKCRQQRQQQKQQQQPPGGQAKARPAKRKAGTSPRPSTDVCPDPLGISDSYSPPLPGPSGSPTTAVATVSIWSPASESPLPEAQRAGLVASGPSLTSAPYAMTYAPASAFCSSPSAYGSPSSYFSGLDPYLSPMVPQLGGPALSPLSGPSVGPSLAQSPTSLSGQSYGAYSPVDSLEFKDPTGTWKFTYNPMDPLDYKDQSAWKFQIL
Outline: as §1

ETV1 = ETV1 (Homo sapiens, UniProt P50549 1-477); details: protein: recombinant; tags: N-terminal GST; dsDNA, one strand shown
ETV1, sequence (P50549 whole entry): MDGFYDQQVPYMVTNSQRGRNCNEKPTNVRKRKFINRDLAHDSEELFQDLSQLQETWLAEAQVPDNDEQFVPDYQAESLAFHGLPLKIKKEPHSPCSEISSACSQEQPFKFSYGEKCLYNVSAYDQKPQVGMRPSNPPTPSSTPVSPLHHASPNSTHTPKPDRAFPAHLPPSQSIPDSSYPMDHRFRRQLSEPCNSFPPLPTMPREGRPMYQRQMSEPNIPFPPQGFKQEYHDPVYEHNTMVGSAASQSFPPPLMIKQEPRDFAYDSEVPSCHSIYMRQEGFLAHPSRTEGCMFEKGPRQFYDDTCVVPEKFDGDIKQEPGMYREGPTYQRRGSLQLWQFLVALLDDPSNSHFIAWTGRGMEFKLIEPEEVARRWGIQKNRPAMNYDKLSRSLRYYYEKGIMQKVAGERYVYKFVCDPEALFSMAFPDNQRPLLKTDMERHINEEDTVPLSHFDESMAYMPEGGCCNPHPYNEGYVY
Outline: as §1

ERF = target: T6, ERF (Homo sapiens, UniProt P50548 1-548); details: protein: recombinant; tags: N-terminal GST; dsDNA, one strand shown
T6 sequence: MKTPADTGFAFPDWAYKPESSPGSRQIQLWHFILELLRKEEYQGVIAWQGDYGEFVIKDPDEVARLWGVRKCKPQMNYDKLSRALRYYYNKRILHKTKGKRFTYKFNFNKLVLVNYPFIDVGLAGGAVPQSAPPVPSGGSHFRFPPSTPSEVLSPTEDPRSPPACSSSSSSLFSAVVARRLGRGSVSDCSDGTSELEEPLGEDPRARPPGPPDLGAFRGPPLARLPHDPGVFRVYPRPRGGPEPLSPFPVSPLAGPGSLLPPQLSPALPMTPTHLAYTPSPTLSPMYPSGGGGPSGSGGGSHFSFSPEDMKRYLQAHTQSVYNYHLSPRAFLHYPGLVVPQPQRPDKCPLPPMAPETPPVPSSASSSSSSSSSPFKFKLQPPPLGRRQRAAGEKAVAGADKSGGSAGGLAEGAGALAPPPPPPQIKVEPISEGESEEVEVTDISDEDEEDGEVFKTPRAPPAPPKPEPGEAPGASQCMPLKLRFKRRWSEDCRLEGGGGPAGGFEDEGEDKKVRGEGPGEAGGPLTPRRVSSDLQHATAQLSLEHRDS
Outline: as §1

ETV3L = target: T7, ETV3L (Homo sapiens, UniProt Q6ZN32 1-361); details: protein: recombinant; tags: N-terminal GST; dsDNA, one strand shown
T7 sequence: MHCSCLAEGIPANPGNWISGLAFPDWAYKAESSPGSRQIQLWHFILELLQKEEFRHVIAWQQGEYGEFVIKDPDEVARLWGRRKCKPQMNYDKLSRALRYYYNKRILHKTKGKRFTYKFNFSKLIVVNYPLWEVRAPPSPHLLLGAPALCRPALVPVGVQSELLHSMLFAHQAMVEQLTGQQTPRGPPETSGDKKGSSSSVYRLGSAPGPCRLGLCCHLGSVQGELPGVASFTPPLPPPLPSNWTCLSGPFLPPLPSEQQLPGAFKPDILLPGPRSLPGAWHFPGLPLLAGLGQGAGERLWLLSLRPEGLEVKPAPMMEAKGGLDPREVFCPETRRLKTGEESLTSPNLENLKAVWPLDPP
Outline: as §1

ETS2 = target: T8, ETS2 (Homo sapiens, UniProt P15036 1-469); details: protein: recombinant; tags: N-terminal GST; dsDNA, one strand shown
T8 sequence: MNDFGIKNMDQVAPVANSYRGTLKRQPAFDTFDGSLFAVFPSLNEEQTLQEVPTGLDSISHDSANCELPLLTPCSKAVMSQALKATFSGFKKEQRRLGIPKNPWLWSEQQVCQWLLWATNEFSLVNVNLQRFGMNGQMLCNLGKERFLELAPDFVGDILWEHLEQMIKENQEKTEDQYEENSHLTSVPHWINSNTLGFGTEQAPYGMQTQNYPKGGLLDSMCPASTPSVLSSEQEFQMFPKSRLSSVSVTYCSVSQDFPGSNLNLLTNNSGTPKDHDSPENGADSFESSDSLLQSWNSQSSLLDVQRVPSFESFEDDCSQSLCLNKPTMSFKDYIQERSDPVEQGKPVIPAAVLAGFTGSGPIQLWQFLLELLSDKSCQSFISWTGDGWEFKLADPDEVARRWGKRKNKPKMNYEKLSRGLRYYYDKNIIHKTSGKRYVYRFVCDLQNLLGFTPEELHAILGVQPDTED
Outline: as §1

SPDEF = target: T9, SPDEF (Homo sapiens, UniProt O95238 1-335); details: protein: recombinant; tags: N-terminal GST; dsDNA, one strand shown
T9 sequence: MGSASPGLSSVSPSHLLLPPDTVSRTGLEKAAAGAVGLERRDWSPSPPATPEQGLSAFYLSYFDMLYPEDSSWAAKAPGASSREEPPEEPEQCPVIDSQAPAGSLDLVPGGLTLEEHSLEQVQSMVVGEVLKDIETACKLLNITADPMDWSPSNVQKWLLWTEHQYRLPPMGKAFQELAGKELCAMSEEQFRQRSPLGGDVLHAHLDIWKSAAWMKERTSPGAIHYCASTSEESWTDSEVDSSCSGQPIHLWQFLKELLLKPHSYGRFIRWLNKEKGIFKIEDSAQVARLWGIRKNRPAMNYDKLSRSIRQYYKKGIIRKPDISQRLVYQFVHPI
Outline: as §1

ETV7 = target: T10, ETV7 (Homo sapiens, UniProt Q9Y603 1-341); details: protein: recombinant; tags: N-terminal GST; dsDNA, one strand shown
T10 sequence: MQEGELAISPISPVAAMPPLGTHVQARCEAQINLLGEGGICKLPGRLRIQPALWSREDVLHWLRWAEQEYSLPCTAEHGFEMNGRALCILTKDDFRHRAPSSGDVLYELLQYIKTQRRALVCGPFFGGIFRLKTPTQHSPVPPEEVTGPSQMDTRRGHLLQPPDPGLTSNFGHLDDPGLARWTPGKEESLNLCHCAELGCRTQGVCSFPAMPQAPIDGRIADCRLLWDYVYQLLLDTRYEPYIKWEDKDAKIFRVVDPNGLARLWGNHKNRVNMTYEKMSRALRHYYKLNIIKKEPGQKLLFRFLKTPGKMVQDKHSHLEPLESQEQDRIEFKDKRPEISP
Outline: as §1

ELF5 = target: T11, ELF5 (Homo sapiens, UniProt Q9UKW6-2 1-255); details: protein: recombinant; tags: N-terminal GST; dsDNA, one strand shown
T11 sequence: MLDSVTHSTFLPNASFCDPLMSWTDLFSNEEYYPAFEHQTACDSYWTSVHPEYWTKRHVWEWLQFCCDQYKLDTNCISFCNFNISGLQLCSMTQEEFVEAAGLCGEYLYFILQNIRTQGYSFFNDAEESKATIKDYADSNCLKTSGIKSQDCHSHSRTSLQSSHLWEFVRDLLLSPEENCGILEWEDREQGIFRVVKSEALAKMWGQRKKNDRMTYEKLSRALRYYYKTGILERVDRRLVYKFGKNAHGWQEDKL
Outline: as §1

ETV3 = target: T12, ETV3 (Homo sapiens, UniProt P41162-2 1-143); details: protein: recombinant; tags: N-terminal GST; dsDNA, one strand shown
T12 sequence: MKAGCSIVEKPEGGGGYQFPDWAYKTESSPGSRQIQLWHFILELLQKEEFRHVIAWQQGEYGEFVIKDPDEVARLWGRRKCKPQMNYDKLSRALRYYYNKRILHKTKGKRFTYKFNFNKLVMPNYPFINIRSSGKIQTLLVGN
Outline: as §1

ETV6 = ETV6 (Homo sapiens, UniProt P41212 1-452); details: protein: recombinant; tags: N-terminal GST; dsDNA, one strand shown
ETV6, sequence (P41212 whole entry): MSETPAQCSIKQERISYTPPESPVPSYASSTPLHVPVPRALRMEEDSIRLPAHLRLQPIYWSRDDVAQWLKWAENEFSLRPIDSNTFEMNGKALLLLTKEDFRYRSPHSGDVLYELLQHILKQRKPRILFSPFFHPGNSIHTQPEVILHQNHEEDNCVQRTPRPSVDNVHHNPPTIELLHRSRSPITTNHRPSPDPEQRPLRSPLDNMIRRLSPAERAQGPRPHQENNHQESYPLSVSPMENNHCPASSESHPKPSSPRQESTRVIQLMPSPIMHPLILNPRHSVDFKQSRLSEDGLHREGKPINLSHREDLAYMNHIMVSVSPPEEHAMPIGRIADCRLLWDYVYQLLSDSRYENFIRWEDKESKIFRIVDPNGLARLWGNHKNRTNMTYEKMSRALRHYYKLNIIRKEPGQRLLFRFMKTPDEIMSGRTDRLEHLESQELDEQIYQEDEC
Outline: as §1

## TTTATT
FEV
  binding signal: 1.29 fold enrichment (6-mer frequency, TF over GST control)
ETV5
  binding signal: 1.29 fold enrichment (6-mer frequency, TF over GST control)
HSF1
  binding signal: 1.46 fold enrichment (6-mer frequency, TF over GST control)
SPIC
  binding signal: 1.25 fold enrichment (6-mer frequency, TF over GST control)
ELF4
  binding signal: 1.3 fold enrichment (6-mer frequency, TF over GST control)
ELK4
  binding signal: 1.27 fold enrichment (6-mer frequency, TF over GST control)
ETV2
  binding signal: 1.29 fold enrichment (6-mer frequency, TF over GST control)
ELF3
  binding signal: 1.29 fold enrichment (6-mer frequency, TF over GST control)
CRX
  binding signal: 1.93 fold enrichment (6-mer frequency, TF over GST control)
ETV1
  binding signal: 1.27 fold enrichment (6-mer frequency, TF over GST control)
ERF
  binding signal: 1.21 fold enrichment (6-mer frequency, TF over GST control)
ETV3L
  binding signal: 1.44 fold enrichment (6-mer frequency, TF over GST control)
ETS2
  binding signal: 1.21 fold enrichment (6-mer frequency, TF over GST control)
SPDEF
  binding signal: 1.2 fold enrichment (6-mer frequency, TF over GST control)
ETV7
  binding signal: 1.31 fold enrichment (6-mer frequency, TF over GST control)
ELF5
  binding signal: 1.24 fold enrichment (6-mer frequency, TF over GST control)
ETV3
  binding signal: 1.33 fold enrichment (6-mer frequency, TF over GST control)
ETV6
  binding signal: 1.28 fold enrichment (6-mer frequency, TF over GST control)
